Test results taken from PubChem BioAssay (NCATS).
Records with an inconclusive call do not appear. Active and inactive are the calls of the source. Calls come from the whole dose curve; as a rule, active = well fitted inhibition curve with a large enough effect; inconclusive = small, poorly fitted or top-dose-only effect; inactive = flat fitted curve, though single readings scatter.

Assays:
Assay in all cases: Cytotoxic Profiling of Annotated Libraries Using Quantitative High-Throughput Screening (AID 1296008); note: nearly all actives have a fitted effect of over 60% in size
Settings in all cases: Five cell lines viability, CellTiter-Glo ATP luminescence, 48-72 h; max response: hits give low values
CRL-7250 = normal cell line; test system: CRL-7250
Method in brief: (§1)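 Cells exposed to compounds for 48 or 72 hr at 37 degrees Celsius. Viability read as ATP-coupled luminescence with CellTiter-Glo after 10 min at room temperature.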

HEK293 = test system: HEK293
Method in brief: as §1

HaCat = test system: HaCat
Method in brief: as §1

KB-3-1 = test system: KB-3-1
Method in brief: as §1

NIH3T3 = test system: NIH3T3
Method in brief: as §1
% is set by controls: 0 for no effect and ±100 for the full control effect; potency is the fitted concentration of half-maximal effect.

CC1CCC23COC(=O)C2=CC(O)CC3C1(C)CCc1ccoc1 (stereo not given)
inactive: max response (CRL-7250) 1.42% | outcome (HEK293) | max response (HaCat) -3.63% | max response (KB-3-1) -2.5% | max response (NIH3T3) -7.2%

COc1ccc(Oc2c(Cl)cnn(C3c4ccccc4-c4ccccc43)c2=O)cc1
inactive: max response (CRL-7250) -3.95% | max response (HEK293) -2.77% | outcome (HaCat) | max response (KB-3-1) -2.29% | outcome (NIH3T3)

CC(=O)OCC1=CCC2C(C)(C)CCCC2(C)C12CCC(C)(CC(=O)O)O2 (stereo not given)
inactive: max response (CRL-7250) -2.76% | max response (HEK293) -0.588% | outcome (HaCat) | max response (KB-3-1) 5.22% | outcome (NIH3T3)

COc1ccc(/C=C/C(=O)O[C@@H]2[C@@H](O[C@@H]3O[C@H](CO)[C@@H](O)[C@H](O)[C@H]3O)[C@@H](O)[C@H](O[C@H]3C4C=CO[C@@H](O[C@@H]5O[C@H](CO)[C@@H](O)[C@H](O)[C@H]5O)C4[C@@]4(CO)O[C@@H]34)O[C@H]2C)cc1 (stereo not given in full)
inactive: max response (CRL-7250) -8.31% | max response (HEK293) -3.69% | outcome (HaCat) | max response (KB-3-1) -1.62% | outcome (NIH3T3)

COc1ccc(/C=C/C(=O)O[C@@H]2[C@@H](OC(C)=O)[C@@H](OC(C)=O)[C@H](O[C@H]3[C@@H]4C=CO[C@@H](O[C@@H]5O[C@H](CO)[C@@H](O)[C@H](O)[C@H]5O)[C@@H]4[C@@]4(CO)O[C@@H]34)O[C@H]2C)cc1
inactive: outcome (CRL-7250) | max response (HEK293) -1.95% | max response (HaCat) 0.723% | max response (KB-3-1) 2.76% | outcome (NIH3T3)

COC(=O)C1=CO[C@@H](O[C@@H]2O[C@H](CO)[C@@H](O)[C@H](O)[C@H]2O)[C@@H]2[C@@H](CO)[C@@H](O)C(O)[C@H]12 (stereo not given in full)
inactive: outcome (CRL-7250) | max response (HEK293) -5.81% | outcome (HaCat) | outcome (KB-3-1) | max response (NIH3T3) 1.79%

CC(=O)[C@@H]1C[C@H](C(C)(C)O[C@@H]2O[C@H](CO)[C@@H](O)[C@H](O)[C@H]2O)CC[C@@]2(CO)OC(=O)C[C@@H]12
inactive: max response (CRL-7250) -8.92% | max response (HEK293) 0.131% | max response (HaCat) 4.13% | max response (KB-3-1) 1.24% | outcome (NIH3T3)

CC1(C)CC[C@]2(C(=O)O)CC[C@]3(C)C(=CCC4[C@@]5(C)CC[C@H](O)C(C)(C)C5CC[C@]43C)C2C1 (stereo not given in full)
inactive: outcome (CRL-7250) | max response (HEK293) -9.46% | outcome (HaCat) | max response (KB-3-1) 2.08% | max response (NIH3T3) -3.2%

Cc1ccc(-n2nc(C(C)(C)C)cc2NC(=O)Nc2cc(COc3cccnc3)[nH]n2)cc1
inactive: max response (CRL-7250) -4.33% | max response (HEK293) -3.79% | outcome (HaCat) | outcome (KB-3-1) | outcome (NIH3T3)

C/C(=C\CC[C@H](CO)[C@@H]1CC[C@]2(C)C3=C(CC[C@@]12C)[C@@]1(C)CCC(=O)C(C)(C)C1CC3)C(=O)O (stereo not given in full)
inactive: max response (CRL-7250) -4.82% | max response (HEK293) -7.09% | outcome (HaCat) | max response (KB-3-1) 6.51% | max response (NIH3T3) -2.55%

FC(F)(F)c1nnc2c(Sc3ccccc3)nc3ccc(Cl)cc3n12
inactive: outcome (NIH3T3)
active: Potency (CRL-7250) 3.66 µM | Potency (HEK293) 5.8 µM | Potency (HaCat) 4.61 µM | Potency (KB-3-1) 5.17 µM

O=C(CCc1ccccc1)c1c(O)c([C@@H]2O[C@H](CO)[C@@H](O)[C@H](O)[C@H]2O)c(O)c([C@@H]2O[C@H](CO)[C@@H](O)[C@H](O)[C@H]2O)c1O
inactive: max response (CRL-7250) -8.34% | max response (HEK293) 0.0644% | max response (HaCat) 3.51% | max response (KB-3-1) 8.16% | outcome (NIH3T3)

CC1OC(OC2CCC3(C)C(CCC4(C)C3C=CC35OCC6(CCC(C)(C)CC63)CCC45C)C2(C)CO)C(OC2OC(CO)C(O)C(O)C2O)C(O)C1OC1OC(CO)C(O)C(O)C1O (stereo not given)
inactive: max response (CRL-7250) -0.103% | max response (HEK293) -1.62% | outcome (HaCat) | outcome (KB-3-1) | outcome (NIH3T3)

CCC(C)C(N)C(=O)NCCN1CCOCC1 (stereo not given)
inactive: max response (CRL-7250) -0.617% | max response (HEK293) 2.51% | outcome (HaCat) | max response (KB-3-1) 0.0309% | outcome (NIH3T3)

COc1cccc(OC)c1-c1nc(C(=O)N[C@@H](CC(C)C)C(=O)O)cn1-c1ccnc2cc(Cl)ccc12
inactive: outcome (CRL-7250) | max response (HEK293) -12.4% | max response (HaCat) 3.78% | outcome (KB-3-1) | outcome (NIH3T3)

O=C(Cc1ccccc1)OC[C@H]1O[C@H](O[C@H]2O[C@H](CO)[C@@H](O)[C@H](O)[C@H]2O)[C@H](O)[C@@H](O)[C@@H]1O
inactive: max response (CRL-7250) -5.14% | max response (HEK293) 4.52% | outcome (HaCat) | max response (KB-3-1) 9.38% | max response (NIH3T3) 0.692%

C[C@@]1(C(=O)O)CCC[C@@]2(C)C3=CC[C@H]4C[C@@]3(CC[C@H]12)CC4(O)CO (stereo not given in full)
inactive: max response (CRL-7250) -19% | max response (HEK293) 4.94% | outcome (HaCat) | outcome (KB-3-1) | outcome (NIH3T3)
